Assay outcomes (PubChem)
The sample as a whole holds a higher share of hits than the screen did.
NSD2 block: NSD2 (human) methyltransferase inhibition | NSD2-SET H3K36me1 DELFIA fluorescence, biochemical | inhibition, % at 12.5 µM | 44,000 tested, 0.07% active; in the data active = inhibition above about 54%, passing the limit was not always enough;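 note: inhibitors reduce the monomethyl H3K36 fluorescence signal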
* = called active by the depositor.

SMILES | NSD2 block
O=C(CCCCCCC(=O)Nc1ccccc1O)N/N=C/[C@@H](O)[C@H](O)[C@H](O)CO | 3
O=C(NO)c1cccc(C(=O)N/N=C/c2ccc(O)c(O)c2O)c1 | 63*
O=C(NO)c1cccc(C(=O)N/N=C/c2cn(S(=O)(=O)c3ccccc3)c3ccccc23)c1 | -1
O=C(NO)c1cccc(C(=O)N/N=C/c2ccc(O)c3ccccc23)c1 | -1
O=C1C2(CO)C=C(Br)[C@H](C[C@@H]2c2ccccc2)[C@@]12CO2 | 5
C[C@H]1CN([C@@H](C)CO)C(=O)c2cccc(NC(=O)C3CC3)c2O[C@@H]1CN(C)C(=O)Nc1cccc2ccccc12 | 12
COCC(=O)N(C)C[C@H]1Oc2cc(-c3ccc(C)cc3)ccc2S(=O)(=O)N([C@H](C)CO)C[C@@H]1C | 6
c1ccc2c(c1)CCCc1cc(NCCN3CCOCC3)nnc1-2 | 3
O=C(CCCCCC(=O)N/N=C/C=C/c1ccccc1)NO | 0
CC(C)NC(=O)Nc1ccc2c(c1)CC(=O)N([C@@H](C)CO)C[C@@H](C)[C@H](CN(C)Cc1ccc(-c3ccccc3)cc1)O2 | -4
COC(=O)C1=CO[C@@H](O[C@@H]2O[C@H](CO)[C@@H](O)[C@H](O)[C@H]2O)[C@H]2[C@@H]1C=CC21C=C([C@H](C)OC(=O)/C=C/c2ccc(O)cc2)C(=O)O1 (some centres not stated) | 76*
COc1ccc(CN(C)C[C@H]2OCCCC[C@H](C)Oc3ccc(NC(=O)NC(C)C)cc3C(=O)N([C@H](C)CO)C[C@H]2C)cc1 | -1
O=C1C(Cl)=C(NCCN2CCOCC2)C(=O)c2ncccc21 | 90*
C[C@H]1[C@H](C)CC[C@]2(C(=O)O[C@@H]3O[C@H](COC4O[C@H](CO)[C@@H](OC5O[C@@H](C)[C@H](O)[C@@H](O)[C@H]5O)[C@H](O)[C@H]4O)[C@@H](O)[C@H](O)[C@H]3O)CC[C@]3(C)C(=CC[C@@H]4[C@@]5(C)C[C@@H](O)[C@H](O)[C@@](C)(CO)C5CC[C@]43C)[C@H]12 (some centres not stated) | -1
COc1ccc2c(c1)O[C@H]1c3ccc(O)cc3OC[C@@H]21 | 2
COc1cc(C(=O)OCC2(O)COC(OCC3OC(Oc4c(OC)cc(CO)cc4OC)C(O)C(O)C3O)C2O)cc(OC)c1O (configuration not stated) | 20
COc1cc(C2c3c(cc(OC)c(O)c3OC)CC(CO)C2COC2OC(CO)C(O)C(O)C2O)cc(OC)c1O (configuration not stated) | 76*
CC1=CCC2C(C)(CC[C@H](O)C2(C)C)C1COc1ccc2ccc(=O)oc2c1 (some centres not stated) | -6
Cc1ccc(S(=O)(=O)c2nc(-c3ccccc3)oc2NCCN2CCOCC2)cc1 | 4
COC(=O)C1=CO[C@@H](O[C@@H]2O[C@H](CO)[C@@H](O)[C@H](O)[C@H]2O)[C@H]2[C@@H]1C=CC21C=C([C@H](C)O)C(=O)O1 (some centres not stated) | 1
OC[C@H]1O[C@@H](Oc2ccc3c(c2)OC[C@H]2c4cc5c(cc4O[C@@H]32)OCO5)[C@H](O)[C@@H](O)[C@@H]1O | 68*
CC(=O)N(C)C[C@@H]1Oc2cc(-c3ccccc3F)ccc2S(=O)(=O)N([C@@H](C)CO)C[C@@H]1C | -4
COc1cc(C2c3c(cc(OC)c(O)c3OC)CC(CO)C2COC2OCC(O)C(O)C2O)cc(OC)c1O (configuration not stated) | 39
CC(C)NC(=O)Nc1ccc2c(c1)CC(=O)N([C@@H](C)CO)C[C@H](C)[C@H](CN(C)C(=O)NC(C)C)O2 | 3
C[C@@H]1CN([C@@H](C)CO)C(=O)CCCn2cc(nn2)CO[C@@H]1CN(C)C(=O)OCc1ccccc1 | 24
SMILES | NSD2 block
O=C(Nc1ccc2c(c1)[C@H]1C[C@H](CC(=O)N3CCc4ccccc4C3)O[C@H](CO)[C@H]1O2)C1CCOCC1 | 2
C[C@@H]1CN([C@H](C)CO)C(=O)Cc2cc(NC(=O)C3CCCCC3)ccc2O[C@H]1CN(C)C(=O)NC1CCCCC1 | 4
CC(C)NC(=O)Nc1ccc2c(c1)C(=O)N([C@H](C)CO)C[C@H](C)[C@@H](CN(C)C(=O)c1ccncc1)OCCCC[C@H](C)O2 | -3
CC(C)CC#Cc1cnc2c(c1)C(=O)N([C@H](C)CO)C[C@H](C)[C@@H](CN(C)C(=O)C1CCOCC1)O2 | -5
Oc1ccc2c(c1O)OCC1c3cc4c(cc3OC21)OCO4 (configuration not stated) | 4
C[C@H]1CN([C@@H](C)CO)C(=O)c2cc(C#Cc3ccccc3F)cnc2O[C@H]1CN(C)C(=O)Cc1ccccc1 | 0
CCOc1cc(OCC)cc(C(=O)N[C@@H](Cc2ccc(-n3cc(COc4ccccc4/C=C(C)/C=C/C(=O)NO)nn3)cc2)C(=O)OC)c1 | -4
CC(C)CC#Cc1ccc2c(c1)O[C@@H](CN(C)C(=O)Cc1ccccn1)[C@@H](C)CN([C@@H](C)CO)S2(=O)=O | -4
C=CCNC(=O)[C@H]1[C@@H]2C(=O)O[C@@H](c3ccccc3)[C@@H](c3ccccc3)N2[C@@H](c2ccccc2OCCO)[C@]12C(=O)N(C(=O)OCCOC)c1ccc(C#CC3=CCCCC3)cc12 | -1
Cc1ccc(S(=O)(=O)N(C)C[C@@H]2Oc3c(NC(=O)Nc4ccccc4)cccc3C(=O)N([C@H](C)CO)C[C@@H]2C)cc1 | 0
Cc1ccc(NC2=CC(=O)c3sc(C)nc3C2=O)cc1 | 74*
O=C(OCc1ccccc1O[C@@H]1O[C@H](CO)[C@@H](O)[C@H](O)[C@H]1O)c1c(O)cccc1O[C@@H]1O[C@H](CO)[C@@H](O)[C@H](O)[C@H]1O | 3
C[C@@H]1CN([C@H](C)CO)C(=O)c2cc(NC(=O)C3CCCCC3)ccc2O[C@@H](C)CCCCO[C@@H]1CN(C)S(=O)(=O)c1ccc(F)cc1 | 1
COC(=O)C[C@H]1CC[C@H](NS(=O)(=O)c2ccc(OC)cc2)[C@@H](CO)O1 | 3
CC#CC#C/C=C1\C=CC2(OC=CC2OC(=O)C=C(C)C)O1 (configuration not stated) | -6
CC(C)CC#Cc1cnc2c(c1)C(=O)N([C@H](C)CO)C[C@H](C)[C@H](CN(C)Cc1ccc3c(c1)OCO3)O2 | -9
CCC(=O)N(C)C[C@H]1Oc2cc(/C=C/c3ccccc3)ccc2S(=O)(=O)N([C@@H](C)CO)C[C@@H]1C | 5
COc1cc(C[C@H]2CO[C@H](c3ccc(O[C@@H]4O[C@H](CO)[C@@H](O)[C@H](O)[C@H]4O)c(OC)c3)[C@H]2CO)ccc1O | 54
COc1ccccc1C#Cc1cnc2c(c1)C(=O)N([C@H](C)CO)C[C@H](C)[C@@H](CN(C)C(=O)CN(C)C)O2 | 3
COc1ccc(S(=O)(=O)N(C)C[C@@H]2OCCCC[C@@H](C)Oc3ccc(NC(=O)CCC(F)(F)F)cc3C(=O)N([C@H](C)CO)C[C@@H]2C)cc1 | 3
CC1CC(=O)C2=C(C1)C(Cl)C(O)C1(O)C2C(=O)c2cccc(O)c2C1O (configuration not stated) | 0
Cc1noc(C)c1S(=O)(=O)Nc1ccc2c(c1)CC(=O)N([C@@H](C)CO)C[C@@H](C)[C@H](CN(C)CC1CC1)O2 | -4
O=C(O)CCCCCC(=O)N/N=C/c1cccs1 | -1
O=C(N/N=C/c1ccc(N(c2ccccc2)c2ccccc2)cc1)c1ccccn1 | 2
C[C@@H]1CN([C@@H](C)CO)C(=O)CCCn2cc(nn2)CO[C@@H]1CN(C)Cc1ccc(C(=O)O)cc1 | 4
C[C@@H]1CN([C@@H](C)CO)C(=O)c2cc(NS(=O)(=O)c3ccc(F)cc3)ccc2O[C@@H](C)CCCCO[C@H]1CN(C)C(=O)C1CCCCC1 | 1
